TRHR enhancer = qHTS for Small Molecule Agonists and Allosteric Enhancers of Human TRH Receptor: Primary Screen for Enhancers; TRHR cells, fluo-8 calcium fluorescence, EC20 TRH enhancement; enhancement, % at 2 µM; 0.66% of 360,000 active; in the data active = enhancement above about 30%; note: 0% is about no effect
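TRHR-expressing cells loaded with fluo-8 calcium dye were read kinetically (ex 480/em 530) during compound addition, then stimulated with an EC20 of TRH (10 nM final). Enhancement of the Gq-mediated intracellular calcium response was scored.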
D1 PAM = Potentiators of Human D1 Dopamine Receptor: qHTS. D(1A) dopamine receptor (Homo sapiens), P21728. HEK293 TREx D1 cells, calcium flux, dopamine EC20 potentiation. potentiation, % at 10 µM. 0.036% of 360,000 active; in the data active = potentiation above about 30%; note: 0% is about no effect
Target sequence (P21728 whole entry, looked up): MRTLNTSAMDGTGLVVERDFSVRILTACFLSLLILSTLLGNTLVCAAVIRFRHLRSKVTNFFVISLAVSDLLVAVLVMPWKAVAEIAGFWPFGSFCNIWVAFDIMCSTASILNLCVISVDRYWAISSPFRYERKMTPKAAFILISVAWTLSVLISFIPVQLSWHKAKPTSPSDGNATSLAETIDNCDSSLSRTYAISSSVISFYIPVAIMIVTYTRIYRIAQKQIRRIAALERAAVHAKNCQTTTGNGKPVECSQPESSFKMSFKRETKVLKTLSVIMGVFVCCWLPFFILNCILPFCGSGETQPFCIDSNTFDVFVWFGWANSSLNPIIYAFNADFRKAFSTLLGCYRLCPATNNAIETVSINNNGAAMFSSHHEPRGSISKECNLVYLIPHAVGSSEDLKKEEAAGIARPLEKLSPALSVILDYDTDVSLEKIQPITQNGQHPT
D1 antagonist = Antagonist of Human D 1 Dopamine Receptor: qHTS. D(1A) dopamine receptor (Homo sapiens), P21728. HEK293 TREx D1 cells, calcium flux, dopamine EC80; hits give low values. activity change, negative = inhibition, % at 10 µM. 3.2% of 360,000 active; in the data active = activity change below about -30%; note: % is set by controls: 0 for no effect and ±100 for the full control effect
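Cells carrying a force-coupled, tetracycline-inducible human D1 receptor report calcium flux. Each well gets a 10 s baseline, compound with 180 s monitoring, then an EC80 dopamine stimulus with a second 180 s kinetic read.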
TRHR agonist = qHTS for Small Molecule Agonists and Allosteric Enhancers of Human TRH Receptor: Primary Screen for Agonists. 0.18% of 360,000 active. Thyrotropin-releasing hormone receptor (Homo sapiens), P34981. activation, % at 2 µM. AID 493084, 2011. TRHR cells, calcium flux fluo-8, FDSS agonist mode; note: 0% is about no effect
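Agonist-mode FDSS calcium read (Ex 480/Em 530, 1 s cycles) in 1536-well TRHR cells with fluo-8 dye, after 10-cycle baseline and 23 nL compound addition; TRH at EC20 (10 nM final) added afterwards for the enhancer phase.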
D1 ag = Allosteric Agonists of the Human D1 Dopamine Receptor: qHTS. 1% of 360,000 active. activation, % at 2 µM. HEK293 T-REx D1 cells, calcium flux, agonist mode. AID 504660, 2011. D(1A) dopamine receptor (Homo sapiens), P21728; note: 0% is about no effect
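Inducible HEK293 T-REx D1 cells, force-coupled to calcium signalling, were plated at 4000 cells/well with tetracycline and held overnight at 30 C. After no-wash calcium dye loading, compound-evoked calcium rise over 180 s flagged agonists.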
* hit, by the source's call; . = no result given; ! = not active in a repeat. The list is not random: actives were taken first. Their share in the collection is about 4.6%. Cut-off read from the data, not from the text of the source, unless noted: active = activation above about 30%; inactive = the rest.

SMILES	TRHR enhancer	D1 PAM	D1 antagonist	TRHR agonist	D1 ag
CC(C)c1ccc(CNc2nc(-c3ccco3)nn2S(=O)(=O)c2ccccc2)cc1	-13	1	-4	1	4
C/C(O)=c1/cnc2nc3ccccc3n2c1=O	-7	-8	-44*	0	3
CN(CC(=O)Nc1ccc(Cl)cc1)C(=O)c1cccc(S(=O)(=O)N2CCN(Cc3ccccc3)CC2)c1	-7	-13	-31*	1	3
O=S(=O)(NCc1ccc(Cl)cc1)c1ccc(N2CCCCS2(=O)=O)cc1	-1	-1	-35*	-2	20
CCN(CC(=O)NCc1ccc(F)cc1)CC(=O)Nc1ccc(S(=O)(=O)N2CCCC2)cc1	7	-5	-2	0	3
O=C(CSc1nc2cc(S(=O)(=O)N3CCOCC3)ccc2o1)Nc1c(F)cccc1F	12	-3	-32*	0	6
CC(C)(C)NC(=O)NC(=O)CSc1ccc(S(=O)(=O)N2CCCCC2)cn1	1	5	-39*	1	8
COc1ccc(-c2cn3cccc(C)c3n2)cc1F	-3	9	-38*	1	4
CCOC(=O)C1CCN(C(=O)CS(=O)(=O)Cc2nc(-c3ccccc3Cl)oc2C)CC1	5	-10	-40*	-1	9
COC(=O)c1ccc2c(=O)n(CCCCCC(=O)NC(C)C)c(=O)[nH]c2c1	-1	-1	8	0	9
O=C(CCC1CCCC1)N1CCN(S(=O)(=O)c2ccc(Br)cc2)CC1	-8	-8	-31*	-1	0
COc1ccc(-c2nnc(SCC(=O)Nc3cc(F)ccc3C)o2)cc1	13	.	-39*	-1	12
Clc1ccc(Nc2c(-c3cccs3)nc3ccc(Cl)cn23)cc1	-9	0	0	2	0
COc1ccc(OC)c(CNC(=O)c2ccc(N3Cc4ccccc4Oc4ncccc43)s2)c1	-8	-3	-7	1	3
O=c1cc(N2CCOCC2)[nH]c(=O)n1-c1ccc(Cl)cc1	-2	.	0	0	3
CCCCN1C(=O)/C(=C/C=C2\Oc3ccccc3N2CC)SC1=S	4	-6	-30	98*	393*
Cc1csc2ncnc(N3CCN(C(=S)Nc4ccc(F)cc4F)CC3)c12	1	-5	-36*	-1	10
O/N=C/c1ccc(OCc2ccccc2)c(Br)c1	3	1	-33*	-1	2
COc1ccc(NC(=O)COC(=O)CNS(=O)(=O)/C=C/c2ccccc2)cc1OC	-12	-4	-3	0	1
COc1ccc(C(=O)NC2(C(F)(F)F)C(=O)NC(C)=C2C#N)cc1 (stereo unspecified)	41*	-2	-9	0	-1
CCOc1nc(Nc2cc(Cl)ccc2OC)nc(OCC)n1	2	-4	-2	1	0
CCOC(=O)c1c(C(C)(C)C)oc2ccc(O)cc12	-5	3	-1	-1	88*
O=C1CN(C(=O)N[C@@H](Cc2ccccc2)C(=O)N[C@@H](C(=O)O)c2ccccc2)c2ccccc2N1	24	-5	11	1	2
CCCCOC(=O)c1ccccc1N1C(=O)C2C3CCC(C3)C2C1=O (stereo unspecified)	-7	-12	-32*	0	5
C=CCOC(=O)C1=C(C)N(C)C(=O)NC1c1cc2c(cc1Br)OCO2 (stereo unspecified)	29	1	-5	-2	3
SMILES	TRHR enhancer	D1 PAM	D1 antagonist	TRHR agonist	D1 ag
Cc1ccc(-n2ncc3c(NCC(C)C)ncnc32)c(C)c1	-1	-1	-32*	1	-1
Fc1ccc(OCc2nc(-c3ccc(Br)o3)no2)c(F)c1	-4	-3	3	-1	5
O=C(Nc1nnc(C(F)(F)F)s1)c1ccc(Br)s1	-8	-7	-43*	5	37*
COc1ccc(-c2cc(CCCC(=O)NCCc3ccc(OC)cc3OC)no2)cc1	-15	-8	-44*	3	21
O=c1[nH]c(C2CCN(S(=O)(=O)c3cccc(Cl)c3)CC2)nc2c1nnn2Cc1ccccc1	1	-2	2	0	0
O=C(CCc1ccc(S(=O)(=O)N2CCOCC2)cc1)OCc1nc2ccccc2s1	-9	2	-9	-1	33*
CCOC(=O)N1CCC(N(CCCOC)C(=O)Nc2cccc(OC)c2)CC1	-3	1	-31*	0	2
O=C(CCC(=O)N1CCN(c2ccccc2F)CC1)N1CCN(c2ccccc2)CC1	11	-3	-61*	0	9
NC(=O)c1ccccc1NC(=O)c1ccccc1Cl	-2	-5	-7	-1	0
Nc1c(C(=O)Nc2nc3ccccc3s2)sc2nc(-c3cccs3)ccc12	2	-3	3	-1	112*
CC12CCC(C(=O)N(c3ccccc3Cl)C1=O)C2(C)C (stereo unspecified)	34*	-2	6	0	2
O=C1Nc2ccc(Cl)cc2C12Nc1ccccc1-c1nnc(SCc3ccccc3F)nc1O2 (stereo unspecified)	4	-11	-45*	-1	3
COc1ccc(CCNC(=O)CC2SC(=NCc3ccccc3OC)NC2=O)cc1 (stereo unspecified)	-3	0	-9	0	-3
O=C(CCC1CCCN(C(=O)Cc2cccc(F)c2)C1)N1CCN(c2ccccn2)CC1 (stereo unspecified)	11	-4	-6	-1	3
CC(C)NC(=O)C1CCN(C2CCN(C(=O)C3=CCCC3)CC2)CC1	7	-5	-10	-1	2
CS(=O)(=O)c1ccc(Cl)c(NC(=O)COC(=O)CCN=C2NS(=O)(=O)c3ccccc32)c1	-3	-3	-1	2	2
CCOc1ccc(CCNC(=O)CCS(=O)(=O)c2ccc(C)cc2)cc1OCC	-8	1	10	0	2
CC(NC(=O)Nc1ccc(Cl)c(Cl)c1)C(c1ccccc1)N1CCOCC1 (stereo unspecified)	9	9	41	-2	158*
Cc1ccc2occ(CC(=O)Nc3ccc(Cl)c(C(F)(F)F)c3)c2c1	-4	-3	-31*	2	16
Cc1cc(C)n(-c2ccc(C(=O)OCC(=O)NC(c3ccccc3)c3ccccc3)cc2)n1	-4	-6	-12	3	31*
COc1ccc(CCNC(=O)c2c(C)cc(=O)oc2C)cc1OC	-4	0	30	0	7
CN(Cc1cnn(Cc2ccccc2)c1)C(=O)CN=C1NS(=O)(=O)c2ccccc21	6	-7	4	0	1
CCOc1cc(C(=S)N2CCOCC2)ccc1OS(=O)(=O)c1ccc(OC)cc1	-6	-11	-3	0	14
Cc1ccc(S(=O)(=O)N2CCN(C(=O)c3ccc(OCc4c(C)noc4C)cc3)CC2)cc1	1	-5	-1	0	2
